Reference: PubChem BioAssay (Tox21)
Inconclusive results are not listed. Activity calls are given as the source filed them. Unless noted, calls follow the shape of the full dose curve.

Experiments:
[1] = Nuclear factor erythroid 2-related factor 2/antioxidant responsive element (Nrf2/ARE) small molecule agonists: qHTS cell viability counter screen in human keratinocytes (AID 1919968; active = well fitted curve in the direction sought with a large enough effect in the repeat runs; an effect the other way counts as inactive or inconclusive; also: nearly all actives have a fitted effect of over 55% in size)
Summary of the method: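 CellTiter-Fluor fluorescence, read 1 h after reagent, gave viability in the same wells as the ARE-luciferase assay. KeratinoSens cells (1,500/well) had 23 h compound exposure at 37 C/5% CO2 following 5 h plating.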

[2] = Nuclear factor erythroid 2-related factor 2/antioxidant responsive element (Nrf2/ARE) small molecule agonists: luciferase reporter gene qHTS assay in human keratinocytes (AID 1919969); also: nearly all actives have a fitted effect of over 35% in size
[3] = biological target: Gonadotropin-releasing hormone receptor (Homo sapiens) (UniProt P30968); assay: Human gonadotropin-releasing hormone receptor (GnRHR) small molecule agonists, calcium flux assay in GnRHR-HEK293 cells (AID 1920063); also: nearly all actives have a fitted effect of over 35% in size
Chain of Gonadotropin-releasing hormone receptor (Homo sapiens) (P30968 whole entry, looked up): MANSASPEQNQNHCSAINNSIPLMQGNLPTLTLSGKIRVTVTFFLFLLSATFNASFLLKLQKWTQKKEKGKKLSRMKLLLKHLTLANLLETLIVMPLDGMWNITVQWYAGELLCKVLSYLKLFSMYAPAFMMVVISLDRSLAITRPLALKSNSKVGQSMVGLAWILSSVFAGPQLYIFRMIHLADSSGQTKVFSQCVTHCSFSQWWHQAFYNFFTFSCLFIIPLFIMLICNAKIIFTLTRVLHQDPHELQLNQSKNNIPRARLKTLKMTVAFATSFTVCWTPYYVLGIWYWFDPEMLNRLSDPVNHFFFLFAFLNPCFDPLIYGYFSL
Summary of the method: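 Agonist mode: compounds at 15 concentrations, in triplicate, went onto calcium dye-loaded GnRHR-HEK293 cells. Intracellular calcium was then followed as 480/540 nm fluorescence at 1 s intervals over 3 min.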

[4] = biological target: KiSS-1 receptor (Homo sapiens) (UniProt Q969F8); assay: Human kisspeptin (KISS1R) small molecule agonists, calcium flux assay in KISS1R-HEK293 cells (AID 1920064; active = well fitted curve in the direction sought with a large enough effect in the repeat runs; an effect the other way counts as inactive or inconclusive)
Chain of KiSS-1 receptor (Homo sapiens) (Q969F8 whole entry, looked up): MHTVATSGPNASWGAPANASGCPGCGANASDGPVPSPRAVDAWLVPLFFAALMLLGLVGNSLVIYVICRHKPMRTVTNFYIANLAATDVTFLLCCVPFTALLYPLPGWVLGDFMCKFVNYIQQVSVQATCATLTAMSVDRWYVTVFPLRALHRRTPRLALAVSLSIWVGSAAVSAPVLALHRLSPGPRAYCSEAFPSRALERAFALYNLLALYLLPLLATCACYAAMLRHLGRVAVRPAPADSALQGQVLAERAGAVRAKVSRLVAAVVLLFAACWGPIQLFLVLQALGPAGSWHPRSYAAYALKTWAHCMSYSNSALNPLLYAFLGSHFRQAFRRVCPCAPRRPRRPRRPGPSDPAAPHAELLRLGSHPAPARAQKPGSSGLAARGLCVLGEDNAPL
Summary of the method: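 Agonist mode: intracellular calcium rise tracked at 1 s intervals over 3 min (480/540 nm) immediately after compound addition to dye-loaded KISS1R-HEK293 stable cells. Each compound tested at 15 concentrations in triplicate.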

[5] = G protein-coupled receptor (GPCR) small molecule agonists, calcium flux assay: HEK293 wild type cell line counter screen (AID 1920065)
Summary of the method: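 Calcium flux counter screen: compound added in agonist mode at 15 concentrations in triplicate to dye-loaded parental HEK293 cells. Fluorescence (480/540) read kinetically for 3 min; ATP served as positive control.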

[6] = p53 small molecule agonists, cell-based qHTS assay with human liver microsomes (AID 1963577)
Summary of the method: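 p53RE-bla reporter cells were pre-incubated 5 h at 37 C, then treated with compounds plus human liver microsomes (0.5 mg/mL final) and NADPH (0.5 mg/mL final) for 16 h at 37 C. Beta-lactamase activity was read by LiveBLAzer fluorescence after 2 h at room temperature.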

[7] = p53 small molecule agonists, cell-based qHTS assay with rat liver microsomes (AID 1963578)
Summary of the method: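 p53RE-bla cells were exposed to compounds together with rat liver microsomes (0.5 mg/mL final) and NADPH (0.5 mg/mL final) for 16 h at 37 C, then read by LiveBLAzer beta-lactamase fluorescence after 2 h at room temperature.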

[8] = p53 small molecule agonists, cell-based qHTS assay with human liver microsomes: qHTS cell viability counter screen (AID 1963579); also: nearly all actives have a fitted effect of over 45% in size
Summary of the method: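 p53RE-bla cells (4,000/well) were pre-incubated 5 h at 37 C, then given compounds in DMSO plus human liver microsomes (0.5 mg/mL final) and NADPH (0.5 mg/mL final) for 16 h at 37 C. Viability was read by CellTiter-Glo luminescence.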

[9] = p53 small molecule agonists, cell-based qHTS assay with rat liver microsomes: qHTS cell viability counter screen (AID 1963580); also: nearly all actives have a fitted effect of over 45% in size
Summary of the method: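 Luminescent ATP readout (CellTiter-Glo, 30 min at room temperature) reports viability of p53RE-bla HCT-116 cells after 16 h at 37 C with test compounds under metabolic activation by rat liver microsomes and NADPH at 0.5 mg/mL final each.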

[10] = p53 small molecule agonists, cell-based qHTS assay: qHTS cell viability counter screen (AID 1963581); also: nearly all actives have a fitted effect of over 45% in size
Summary of the method: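 Counter screen read by CellTiter-Glo luminescence (ATP content, 30 min at room temperature), run in the same wells as the beta-lactamase reporter read. HCT-116 p53RE-bla cells saw compounds for 16 h at 37 C.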

[11] = p53 small molecule agonists, cell-based qHTS assay (AID 1963582; active = well fitted activation curve with a large enough effect in the signal ratio in the repeat runs, not every such curve was filed as active; the % refers to the signal ratio)
Summary of the method: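 Read-out is beta-lactamase FRET fluorescence after 2 h at room temperature with LiveBLAzer B/G substrate. p53 response element-bla cells were treated 16 h at 37 C with compounds in DMSO, added 5 h after seeding.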

[12] = biological target: 5-hydroxytryptamine receptor 2A (Homo sapiens) (UniProt P28223); assay: 5-hydroxytryptamine receptor 2A (HTR2A) small molecule antagonists, cell-based qHTS assay (AID 1963586); also: nearly all actives have a fitted effect of over 45% in size
Chain of 5-hydroxytryptamine receptor 2A (Homo sapiens) (P28223 whole entry, looked up): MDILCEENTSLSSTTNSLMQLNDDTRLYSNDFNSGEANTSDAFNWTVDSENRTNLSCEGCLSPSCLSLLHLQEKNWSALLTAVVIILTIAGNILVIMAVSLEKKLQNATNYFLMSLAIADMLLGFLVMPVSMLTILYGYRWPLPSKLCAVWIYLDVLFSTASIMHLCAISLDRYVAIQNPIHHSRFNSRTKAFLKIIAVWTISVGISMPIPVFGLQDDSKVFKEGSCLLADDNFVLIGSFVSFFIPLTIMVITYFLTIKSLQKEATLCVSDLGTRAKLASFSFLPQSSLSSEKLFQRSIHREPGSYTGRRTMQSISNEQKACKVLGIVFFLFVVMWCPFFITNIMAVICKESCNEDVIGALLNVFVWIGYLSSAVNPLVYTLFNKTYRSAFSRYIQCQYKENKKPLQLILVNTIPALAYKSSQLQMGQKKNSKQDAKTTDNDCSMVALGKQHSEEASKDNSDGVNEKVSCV
Summary of the method: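 CHO cells stably expressing human HTR2A were plated for 18 h at 37 C, then loaded with calcium dye for 1 h. Compounds were preincubated 5 min at room temperature before DOI (4 nM solution) was added. Kinetic fluorescence was read for 3 min.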

[13] = biological target: 5-hydroxytryptamine receptor 2A (Homo sapiens) (UniProt P28223); assay: 5-hydroxytryptamine receptor 2A (HTR2A) small molecule agonists, cell-based qHTS assay (AID 1963587); also: nearly all actives have a fitted effect of over 30% in size
Summary of the method: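 HTR2A-CHO cells, plated 18 h at 37 C/5% CO2, dye-loaded 1 h at 37 C; compounds in DMSO added by pin tool (agonist mode). Intracellular calcium flux read as kinetic fluorescence on FDSS over 2 min at 1 s intervals.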

[14] = biological target: Muscarinic acetylcholine receptor M1 (Homo sapiens) (UniProt P11229); assay: Cholinergic receptor muscarinic 1 (CHRM1) small molecule antagonists, cell-based qHTS assay (AID 1963588); also: nearly all actives have a fitted effect of over 40% in size
Chain of Muscarinic acetylcholine receptor M1 (Homo sapiens) (P11229 whole entry, looked up): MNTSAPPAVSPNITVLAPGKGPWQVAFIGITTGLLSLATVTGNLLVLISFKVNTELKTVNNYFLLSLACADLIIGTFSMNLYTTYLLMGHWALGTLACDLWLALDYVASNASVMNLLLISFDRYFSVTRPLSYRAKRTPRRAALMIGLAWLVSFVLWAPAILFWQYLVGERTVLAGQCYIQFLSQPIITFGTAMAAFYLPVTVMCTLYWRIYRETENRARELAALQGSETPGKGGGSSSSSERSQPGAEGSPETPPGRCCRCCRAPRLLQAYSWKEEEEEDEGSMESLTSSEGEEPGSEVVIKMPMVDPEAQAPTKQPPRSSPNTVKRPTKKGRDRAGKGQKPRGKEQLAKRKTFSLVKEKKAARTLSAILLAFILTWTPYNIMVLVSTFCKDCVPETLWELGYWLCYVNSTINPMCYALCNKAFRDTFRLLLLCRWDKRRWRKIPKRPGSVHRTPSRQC
Summary of the method: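 Compounds were tested at 15 concentrations in three independent runs. Dye-loaded CHRM1-CHO cells were exposed 5 min at room temperature before stimulation by acetylcholine added at 50nM. Intracellular calcium was read kinetically on FDSS for 3 min.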

[15] = biological target: Muscarinic acetylcholine receptor M1 (Homo sapiens) (UniProt P11229); assay: Cholinergic receptor muscarinic 1 (CHRM1) small molecule agonists, cell-based qHTS assay (AID 1963589); also: nearly all actives have a fitted effect of over 35% in size
Summary of the method: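 Agonist-mode calcium-flux screen: compounds at 15 concentrations, three independent runs, were pin-transferred onto dye-loaded human CHRM1-CHO cells. Fluorescence was then recorded kinetically every second over minutes.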

[16] = cAMP Responsive Elements (CRE) small molecule agonists, cell-based qHTS assay (AID 1963590)
Summary of the method: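 Agonist mode: compound added to CRE-bla HEK 293T cells (2,000/well, 18 h after plating) for 3 h at 37 C/5% CO2. Reporter activity detected via FRET beta-lactamase substrate, 2 h room-temperature loading.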

[17] = cAMP Responsive Elements (CRE) small molecule antagonists, cell-based qHTS assay (AID 1963591; active = well fitted inhibition curve with a large enough effect in the signal ratio in the repeat runs, not every such curve was filed as active; the % refers to the signal ratio)
Summary of the method: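 Antagonist mode: compounds are added alongside the adenylyl cyclase activator NKH477 (0.25 uM final) to CRE-bla HEK293T cells for 3 h. LiveBLAzer FRET substrate, 2 h at room temperature, reports bla expression.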

[18] = biological target: Beta-2 adrenergic receptor (Homo sapiens) (UniProt P07550); assay: Adrenergic beta2 receptor (ADRB2) small molecule antagonists, cell-based qHTS assay (AID 1963592); also: series mostly up to about 92 µM; nearly all actives have a fitted effect of over 50% in size
Chain of Beta-2 adrenergic receptor (Homo sapiens) (P07550 whole entry, looked up): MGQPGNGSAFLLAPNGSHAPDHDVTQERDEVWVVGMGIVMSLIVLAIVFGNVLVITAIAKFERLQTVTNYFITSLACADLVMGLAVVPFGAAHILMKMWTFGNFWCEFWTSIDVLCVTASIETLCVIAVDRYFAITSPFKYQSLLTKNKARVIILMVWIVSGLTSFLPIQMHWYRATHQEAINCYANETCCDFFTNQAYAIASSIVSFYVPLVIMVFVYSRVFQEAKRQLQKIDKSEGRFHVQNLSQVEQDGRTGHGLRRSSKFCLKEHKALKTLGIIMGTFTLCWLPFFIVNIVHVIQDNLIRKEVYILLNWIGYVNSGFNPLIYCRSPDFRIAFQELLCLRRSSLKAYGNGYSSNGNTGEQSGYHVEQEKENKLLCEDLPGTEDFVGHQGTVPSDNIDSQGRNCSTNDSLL
Summary of the method: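 Assay format: CHO-ADRB2 cells, 18-20hr seeding at 37C/5% CO2, then compound plus 1nM isoproterenol agonist mix for 0.5hr RT. Homogeneous time-resolved fluorescence cAMP detection after 1hr, expressed as 665/615 nm ratio.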

[19] = biological target: D(2) dopamine receptor (Homo sapiens) (UniProt P14416); assay: Dopamine D2 receptor (DRD2) small molecule agonists, cell-based qHTS assay (AID 1963594); also: nearly all actives have a fitted effect of over 35% in size
Chain of D(2) dopamine receptor (Homo sapiens) (P14416 whole entry, looked up): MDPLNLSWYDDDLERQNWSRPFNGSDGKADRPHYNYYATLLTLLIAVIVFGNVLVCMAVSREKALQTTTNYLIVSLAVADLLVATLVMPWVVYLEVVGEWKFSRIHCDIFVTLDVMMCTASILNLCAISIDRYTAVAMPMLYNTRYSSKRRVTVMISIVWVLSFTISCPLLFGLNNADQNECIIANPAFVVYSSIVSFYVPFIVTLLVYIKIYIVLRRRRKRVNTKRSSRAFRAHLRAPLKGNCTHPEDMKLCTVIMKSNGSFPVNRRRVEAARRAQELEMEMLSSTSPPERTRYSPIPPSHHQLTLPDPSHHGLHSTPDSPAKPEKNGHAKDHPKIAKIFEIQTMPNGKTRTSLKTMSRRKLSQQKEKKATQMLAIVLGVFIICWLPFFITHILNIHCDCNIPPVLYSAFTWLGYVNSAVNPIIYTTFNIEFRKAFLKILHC
Summary of the method: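 HEK293 cells stably expressing DRD2 were cultured 24 h at 37 C, then given Ro20-1724 (0.1 mM final) and compounds for 10 min at room temperature. NKH477 (200nM) was then added for 30 min. cAMP was read by HTRF.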

[20] = biological target: D(2) dopamine receptor (Homo sapiens) (UniProt P14416); assay: Dopamine D2 receptor (DRD2) small molecule antagonists, cell-based qHTS assay (AID 1963595; active = well fitted inhibition curve with a large enough effect in the signal ratio in the repeat runs, with a control signal flat; the % refers to the signal ratio)
Summary of the method: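 HEK293 cells stably expressing DRD2 were preincubated with 0.1 mM Ro20-1724, then with compound for 10 min at room temperature. Cells were stimulated with 200 nM NKH477 plus 12 nM quinpirole for 30 min, and cAMP was read by HTRF.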

Measured: Potency

N#CCNCC#N
inactive: all assays above

ClCOCCl
inactive: all assays above

BrCc1ccc(Br)cc1
not listed: [16]
inactive: all other assays above

COS(=O)(=O)OC
not listed: [17]
inactive: all other assays above

Nn1cnnc1
not listed: [16]
inactive: all other assays above

CC1CCC(=O)O1 (stereo unspecified)
not listed: [17]
inactive: all other assays above

COc1nc(NC(C)C)nc(NC(C)C)n1
not listed: [17]
inactive: all other assays above

[CH3][Sn]([Cl])([Cl])[Cl]
not listed: [18]
inactive: all other assays above

O=C(O)c1cc(Cl)ccc1Cl
not listed: [17]
inactive: all other assays above

C[C@H]1O[C@H](OC2[C@@H](O)[C@@H](O)C(O)[C@H](O)[C@H]2O)[C@@H](N)C[C@@H]1N=C(N)C(=O)O (stereo partly specified)
not listed: [17] | [20]
inactive: all other assays above

C[C@]1(O)CC[C@H]2[C@@H]3CCC4=CC(=O)CC[C@]4(C)[C@@]3(F)[C@@H](O)C[C@@]21C
not listed: [18]
inactive: all other assays above

CN(C)CCC#N
inactive: all assays above

CCc1ccccc1C
not listed: [16]
inactive: all other assays above

Clc1nc(Cl)nc(Nc2ccccc2Cl)n1
not listed: [17] | [20]
inactive: all other assays above

CC(C)(C)OOC(C)(C)C
not listed: [17]
inactive: all other assays above
